Test results reported in PubChem BioAssay AID504444 (National Center for Advancing Translational Sciences (NCATS), 2011).
About 7,500 (2.1%) of roughly 360,000 compounds were called active. Roughly 20% stayed inconclusive and do not appear here. The entries come from a sample that favours actives as a whole. A number with no mark means an inactive call. Calls come from the whole dose curve; as a rule, active = well fitted inhibition curve with a large enough effect; inconclusive = small, poorly fitted or top-dose-only effect, or effect the other way; inactive = flat fitted curve, though single readings scatter.

Test: Nrf2 qHTS screen for inhibitors; note: nearly all actives have a fitted effect of over 60% in size
Conditions: A549 ARE-Fluc reporter, luciferase luminescence, 18-24 h; series mostly up to 46 µM; activity change, negative = inhibition: at the top concentration
Source text: NIH Molecular Libraries Probe Production Network [MLPCN]
NIH Chemical Genomics Center [NCGC]
Assay Provider: Shyam Biswal, Johns Hopkins University
Nrf2 is a transcription factor that maintains cellular redox homoestasis and protects cells from xenobiotics. Nrf2 binds to the antioxidant response element (ARE) to induce gene expression of a broad spectrum of genes that encode for antioxidants. […] Finding a small molecule that act as an inhibitor of Nrf2 function would represent a novel therapeutic target that could lead to improvement in survival of patients undergoing chemo- and/or radio- therapy.
This is the Nrf2 activity measured in the luminescent read.
1. Shibata, T., et al., Genetic Alteration of Keap1 Confers Constitutive Nrf2 Activation and Resistance to Chemotherapy in Gallbladder Cancer. Gastroenterology, 2008.
2. Sjoblom, T., et al., The consensus coding sequences of human breast and colorectal cancers. Science, 2006. 314(5797): p. 268-74.
NCGC Assay Protocol Summary:
A concentration-response assay was performed with A549 ARE_Fluc cells which are suspended in 5% FBS OPTI-MEM. Five uL were dispensed into 1536-well white TC-treated plate using the Kalypsys dispenser to achieve a density of 5000 cells/well in all columns except column 1. The plate is incubated at 37deg C at 5% CO2 for 2 hours before 23 nL of compounds are added with the Kalypsys pin tool equipped with a 1,536-pin array containing 10-nL slotted pins (FP1S10, 0.457-mm diameter, 50.8 mm long; V&P Scientific). The control compounds Budesonide and Staurosporine are both added at a concentration of 2mM and Budesonide is also added as a 1:10 titration, starting at 200uM, to achieve dose-response. After an 18-24 hour incubation at 37deg C at 5% CO2, 5ul of medium is added to column 1. Afterwards 1ul of 5x of CellTiter-Fluor (Promega) is added to every well. The plate is then incubated at 37deg C at 5% CO2 for 30 minutes before they are read on the ViewLux (Perkin Elmer) for a fluorescent read Ex=405(10)/Em=525(10) for a 3 second exposure, 2x binning, and high gain. Then 3 uL of 3x BugLite is dispensed into all wells and the plate is incubated at ambient room temperature for 15 minutes. Afterwards another ViewLux read is performed using the clear filter to get a luminescent read with the settings of 40 second exposure, 2x binning, and high gain. Cytotoxicity is assessed through the first fluorescent read and then biochemical activity against Nrf2 is measured in the luminescent read.
% is set by controls: 0 for no effect and ±100 for the full control effect; potency is the fitted concentration of half-maximal effect.

| Structure (SMILES) | activity change, negative = inhibition | Potency |
| --- | --- | --- |
| COc1ccc(Cl)cc1NC(=O)c1sc2nc3c(cc2c1N)CN(C)CC3 | 1.59% | – |
| COc1ccccc1-c1cc2nc(C)c(CCC(=O)O)c(C)n2n1 | – | 3.66 µM (active) |
| Oc1ccc(Cl)cc1C1C=C(c2ccc3c(c2)OCO3)NC(c2c(F)cccc2Cl)N1 (centres undefined) | 12.9% | – |
| O=C(NCC12CC3CC(CC(C3)C1)C2)c1cc2nc(-c3ccccc3)cc(C(F)(F)F)n2n1 | 14.3% | – |
| Cc1nn(Cc2ccccc2)c2c1C(c1ccccc1)C(C#N)=C(N)O2 (centres undefined) | -4.1% | – |
| CCn1c2ccccc2c2nnc(SCC(=O)O)nc21 | 7.55% | – |
| COCCCNC(=O)/C=C/c1ccc(OCc2c(F)cccc2Cl)cc1 | -21% | – |
| COc1cccc(CC(=NO)c2cccc(OC)c2)c1 | 5.27% | – |
| Cc1ccc(OC(=O)CSc2nnc(-c3cccs3)o2)cc1 | 1.89% | – |
| CCN1C(=O)/C(=C\N2CCN(c3cccc(Cl)c3)CC2)SC1=S | 14.6% | – |
| CCOc1ccc(NC(=O)CCC(=O)N/N=C/c2ccc([N+](=O)[O-])s2)cc1 | -11.9% | – |
| CCc1ccc(C2C(C(=O)Nc3ccccc3)=C(C)Nc3c(C(=O)Nc4ccc(C)cc4)cnn32)cc1 (centres undefined) | -7.44% | – |
| Cc1ccc(NS(=O)(=O)c2cccs2)cc1S(=O)(=O)N1CCCCCC1 | – | 7.31 µM (active) |
| COc1ccccc1-c1oc2ccccc2c1C#CCCCCO | 2.63% | – |
| NS(=O)(=O)c1ccc(CCNC(=O)CNC(=O)Cc2ccccc2)cc1 | 4.33% | – |
| CCCNS(=O)(=O)c1ccc(CCC(=O)N2CCCC2)cc1 | -0.614% | – |
| CCc1ccc(S(=O)(=O)c2nnn3c2nc(N2CCN(CC)CC2)c2sccc23)cc1 | 28.1% | – |
| COc1ccc(C(CNC(=O)c2cccc(S(=O)(=O)Nc3ccc(Br)cc3)c2)N(C)C)cc1 (centres undefined) | 12.8% | – |
| CCN1CCC(N(Cc2ccc(F)cc2)C(=O)Nc2cc(C)ccc2C)CC1 | 0.308% | – |
| CC(C)Cc1ccc(S(=O)(=O)N2CCN(C(=O)c3ccco3)CC2)cc1 | – | 18.4 µM (active) |
| Cc1c(NC(=O)Cc2ccccc2)cccc1-c1nc2cccnc2s1 | 7.43% | – |
| COc1ccc(C2=Nn3c(nnc3-c3ccccc3O)SC2)cc1 | -19.8% | – |
| CC(=O)OC1=C(C(C)=O)N(Cc2ccccc2)S(=O)(=O)c2ccccc21 | -4.38% | – |
| COc1ccc(C)cc1Nc1nc2ccccc2c2nnc(C)n12 | 18.3% | – |
| COc1ccc(CNCCCNCc2ccc(OC)c(OC)c2)cc1OC | 12.5% | – |

| Structure (SMILES) | activity change, negative = inhibition | Potency |
| --- | --- | --- |
| CCN(CC)S(=O)(=O)c1cccc(NC(=O)c2ccc(S(=O)(=O)N3CCCC3)cc2)c1 | – | 23.1 µM (active) |
| Cc1cccc(-n2ncc(C(=O)N3CCC(C)CC3)c2C2CCN(C(=O)OC(C)(C)C)CC2)c1 | 19.3% | – |
| COc1ccc(Cl)cc1C=CC=Nc1ccc(S(N)(=O)=O)cc1 | -33.7% | – |
| Cc1cc(-c2ccc(C)c(S(=O)(=O)Nc3ccc(S(N)(=O)=O)cc3)c2)on1 | 2.52% | – |
| O=C1OC(Oc2ccc(Br)cc2)(c2ccccc2)c2ccccc21 (centres undefined) | -9.2% | – |
| COc1ccc(S(=O)(=O)N(C)C[C@H]2Oc3c(NC(=O)Nc4ccc5c(c4)OCO5)cccc3C(=O)N([C@H](C)CO)C[C@@H]2C)cc1 | -10.5% | – |
| COc1ccc(C(=O)N(Cc2ccccc2)Cc2ccc(OC)c(COc3ccc(NC(C)=O)cc3)c2)c(O)c1 | 1.88% | – |
| N#CCCN(C(=O)COC(=O)c1ccc2c(c1)OCCO2)c1ccccc1 | 5.07% | – |
| O=C1[C@@H](c2ccccc2)[C@@H](c2ccccc2)N1c1cccnc1 | -8.38% | – |
| COC1C(CO)OC(n2cnc3c(=S)nc(N)[nH]c32)C1O (centres undefined) | -1.21% | – |
| O=S(=O)(Nc1ccc2nc(-c3cccc(Cl)c3)oc2c1)c1ccccc1 | -21.7% | – |
| CCOc1cc(/C=C(/C#N)c2ccc(Cl)cc2)cc(Cl)c1OCC(=O)O | – | 8.2 µM (active) |
| COc1ccccc1N1CC(C(=O)Nc2ccc(S(=O)(=O)N3CCOCC3)cc2)CC1=O (centres undefined) | – | inactive |
| Cc1ccccc1-c1cc(C(=O)NCc2cccs2)n(CC2CC(c3cccnc3)=NO2)n1 (centres undefined) | – | 20.6 µM (active) |
| COc1ccc(C(=O)NC2CC(C)(C)Cc3c2cnn3-c2ccccc2)c(OC)c1 (centres undefined) | – | 18.4 µM (active) |
| S=C(Nc1cccc(Cl)c1)Nc1ccc2c(c1)OCCO2 | 2.75% | – |
| Cc1cc(C)cc(NC(=O)CSc2oc(-c3ccccc3)nc2S(=O)(=O)c2ccc(Cl)cc2)c1 | 4.62% [at 9.27 µM] | – |
| COc1ccc(CC(=O)NC(C)CCc2ccccc2)cc1 (centres undefined) | -21.7% | – |
| COc1cc(OC)c(C(=O)OCC(=O)N2CC(=O)Nc3ccccc32)cc1OC | 0.599% | – |
| NC(=O)CC(NC(=O)Cc1ccc(Br)cc1)c1ccc(NC2CC3CCC2C3)c([N+](=O)[O-])c1 (centres undefined) | – | 18.4 µM (active) |
| CCOc1ccc(NC(=O)COC(=O)C2CCC(=O)N2)c([N+](=O)[O-])c1 (centres undefined) | 3.43% | – |
| CCCOC(=O)c1[nH]c2c(c1C)C(=O)CC(c1cc(OC)c(OC)c(OC)c1)C2 (centres undefined) | – | 16.4 µM (active) |
| Cc1cc2c(s1)c1cnn(Cc3cc(F)c(Cl)cc3Cl)c(=O)c1n2C | 5.03% | – |
| Cc1oc(-c2ccccc2)nc1Cn1c(SCc2cccc(C(F)(F)F)c2)nc2cccnc21 | – | 25.9 µM (active) |
